# In ChEMBL document CHEMBL1961873, “Compounds: GSK PKIS; Assays: Nanosyn kinase panel” (2012):
# Columns and labels:
# [1] = test system: Epidermal growth factor receptor (Homo sapiens), P00533 [L858R,T790M]; details: at 0.1 µM
# [2] = test system: Epidermal growth factor receptor (Homo sapiens), P00533 [L858R,T790M]; details: at 1 µM
# [3] = target: Ephrin type-A receptor 2 (Homo sapiens) (UniProt P29317); details: at 0.1 µM
# [4] = target: Ephrin type-A receptor 2 (Homo sapiens) (UniProt P29317); details: at 1 µM
# [5] = target: Ephrin type-A receptor 3 (Homo sapiens) (UniProt P29320); details: at 0.1 µM
# [6] = target: Ephrin type-A receptor 3 (Homo sapiens) (UniProt P29320); details: at 1 µM
# [7] = target: Ephrin type-A receptor 4 (Homo sapiens) (UniProt P54764); details: at 0.1 µM
# [8] = target: Ephrin type-A receptor 4 (Homo sapiens) (UniProt P54764); details: at 1 µM
# [9] = target: Ephrin type-B receptor 2 (Homo sapiens) (UniProt P29323); details: at 0.1 µM
# [10] = target: Ephrin type-B receptor 2 (Homo sapiens) (UniProt P29323); details: at 1 µM
# [11] = target: Ephrin type-B receptor 3 (Homo sapiens) (UniProt P54753); details: at 0.1 µM
# [12] = target: Ephrin type-B receptor 3 (Homo sapiens) (UniProt P54753); details: at 1 µM
# [13] = target: Ephrin type-B receptor 4 (Homo sapiens) (UniProt P54760); details: at 0.1 µM
# [14] = target: Ephrin type-B receptor 4 (Homo sapiens) (UniProt P54760); details: at 1 µM
# [15] = target: Receptor tyrosine-protein kinase erbB-2 (Homo sapiens) (UniProt P04626); details: at 0.1 µM
# [16] = target: Receptor tyrosine-protein kinase erbB-2 (Homo sapiens) (UniProt P04626); details: at 1 µM
# [17] = target: Receptor tyrosine-protein kinase erbB-4 (Homo sapiens) (UniProt Q15303); details: at 0.1 µM
# [18] = target: Receptor tyrosine-protein kinase erbB-4 (Homo sapiens) (UniProt Q15303); details: at 1 µM
# [19] = target: Tyrosine-protein kinase Fer (Homo sapiens) (UniProt P16591); details: at 0.1 µM
# [20] = target: Tyrosine-protein kinase Fer (Homo sapiens) (UniProt P16591); details: at 1 µM
# [21] = target: Tyrosine-protein kinase Fes/Fps (Homo sapiens) (UniProt P07332); details: at 0.1 µM
# [22] = target: Tyrosine-protein kinase Fes/Fps (Homo sapiens) (UniProt P07332); details: at 1 µM
# [23] = target: Fibroblast growth factor receptor 1 (Homo sapiens) (UniProt P11362); details: at 0.1 µM
# [24] = target: Fibroblast growth factor receptor 1 (Homo sapiens) (UniProt P11362); details: at 1 µM
# [25] = target: Fibroblast growth factor receptor 2 (Homo sapiens) (UniProt P21802); details: at 0.1 µM
# [26] = target: Fibroblast growth factor receptor 2 (Homo sapiens) (UniProt P21802); details: at 1 µM
# [27] = target: Fibroblast growth factor receptor 3 (Homo sapiens) (UniProt P22607); details: at 0.1 µM
# [28] = target: Fibroblast growth factor receptor 3 (Homo sapiens) (UniProt P22607); details: at 1 µM
# [29] = target: Fibroblast growth factor receptor 4 (Homo sapiens) (UniProt P22455); details: at 0.1 µM
# [30] = target: Fibroblast growth factor receptor 4 (Homo sapiens) (UniProt P22455); details: at 1 µM
# [31] = target: Tyrosine-protein kinase Fgr (Homo sapiens) (UniProt P09769); details: at 0.1 µM
# [32] = target: Tyrosine-protein kinase Fgr (Homo sapiens) (UniProt P09769); details: at 1 µM
# [33] = target: Vascular endothelial growth factor receptor 1 (Homo sapiens) (UniProt P17948); details: at 0.1 µM
# [34] = target: Vascular endothelial growth factor receptor 1 (Homo sapiens) (UniProt P17948); details: at 1 µM
# [35] = target: Receptor-type tyrosine-protein kinase FLT3 (Homo sapiens) (UniProt P36888); details: at 0.1 µM
# [36] = target: Receptor-type tyrosine-protein kinase FLT3 (Homo sapiens) (UniProt P36888); details: at 1 µM
# [37] = test system: Receptor-type tyrosine-protein kinase FLT3 (Homo sapiens), P36888 [D835Y]; details: at 0.1 µM
# [38] = target: Non-receptor tyrosine-protein kinase TYK2 (Homo sapiens) (UniProt P29597); details: at 1 µM;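 note: values are mean percent inhibition of TYK2 kinase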
# [39] = target: Tyrosine-protein kinase receptor TYRO3 (Homo sapiens) (UniProt Q06418); details: at 0.1 µM
# [40] = target: Tyrosine-protein kinase receptor TYRO3 (Homo sapiens) (UniProt Q06418); details: at 1 µM
# [41] = target: Tyrosine-protein kinase Yes (Homo sapiens) (UniProt P07947); details: at 0.1 µM
# [42] = target: Tyrosine-protein kinase Yes (Homo sapiens) (UniProt P07947); details: at 1 µM
# [43] = target: Tyrosine-protein kinase ZAP-70 (Homo sapiens) (UniProt P43403); details: at 0.1 µM
# [44] = target: Tyrosine-protein kinase ZAP-70 (Homo sapiens) (UniProt P43403); details: at 1 µM
# [45] = target: Serine/threonine-protein kinase B-raf (Homo sapiens) (UniProt P15056); details: at 0.1 µM
# [46] = target: Serine/threonine-protein kinase B-raf (Homo sapiens) (UniProt P15056); details: at 1 µM
# [47] = test system: Serine/threonine-protein kinase B-raf (Homo sapiens), P15056 [V600E]; details: at 0.1 µM
# [48] = test system: Serine/threonine-protein kinase B-raf (Homo sapiens), P15056 [V600E]; details: at 1 µM
# [49] = target: RAF proto-oncogene serine/threonine-protein kinase (Homo sapiens) (UniProt P04049); details: at 0.1 µM
# [50] = target: RAF proto-oncogene serine/threonine-protein kinase (Homo sapiens) (UniProt P04049); details: at 1 µM
# [51] = target: Interleukin-1 receptor-associated kinase 4 (Homo sapiens) (UniProt Q9NWZ3); details: at 0.1 µM
# [52] = target: Interleukin-1 receptor-associated kinase 4 (Homo sapiens) (UniProt Q9NWZ3); details: at 1 µM
# [53] = target: Leucine-rich repeat serine/threonine-protein kinase 2 (Homo sapiens) (UniProt Q5S007); details: at 0.1 µM
# [54] = target: Leucine-rich repeat serine/threonine-protein kinase 2 (Homo sapiens) (UniProt Q5S007); details: at 1 µM
# [55] = test system: Leucine-rich repeat serine/threonine-protein kinase 2 (Homo sapiens), Q5S007 [G2019S]; details: at 0.1 µM
# [56] = test system: Leucine-rich repeat serine/threonine-protein kinase 2 (Homo sapiens), Q5S007 [G2019S]; details: at 1 µM
# Sequence of Vascular endothelial growth factor receptor 1 (Homo sapiens) (P17948 whole entry): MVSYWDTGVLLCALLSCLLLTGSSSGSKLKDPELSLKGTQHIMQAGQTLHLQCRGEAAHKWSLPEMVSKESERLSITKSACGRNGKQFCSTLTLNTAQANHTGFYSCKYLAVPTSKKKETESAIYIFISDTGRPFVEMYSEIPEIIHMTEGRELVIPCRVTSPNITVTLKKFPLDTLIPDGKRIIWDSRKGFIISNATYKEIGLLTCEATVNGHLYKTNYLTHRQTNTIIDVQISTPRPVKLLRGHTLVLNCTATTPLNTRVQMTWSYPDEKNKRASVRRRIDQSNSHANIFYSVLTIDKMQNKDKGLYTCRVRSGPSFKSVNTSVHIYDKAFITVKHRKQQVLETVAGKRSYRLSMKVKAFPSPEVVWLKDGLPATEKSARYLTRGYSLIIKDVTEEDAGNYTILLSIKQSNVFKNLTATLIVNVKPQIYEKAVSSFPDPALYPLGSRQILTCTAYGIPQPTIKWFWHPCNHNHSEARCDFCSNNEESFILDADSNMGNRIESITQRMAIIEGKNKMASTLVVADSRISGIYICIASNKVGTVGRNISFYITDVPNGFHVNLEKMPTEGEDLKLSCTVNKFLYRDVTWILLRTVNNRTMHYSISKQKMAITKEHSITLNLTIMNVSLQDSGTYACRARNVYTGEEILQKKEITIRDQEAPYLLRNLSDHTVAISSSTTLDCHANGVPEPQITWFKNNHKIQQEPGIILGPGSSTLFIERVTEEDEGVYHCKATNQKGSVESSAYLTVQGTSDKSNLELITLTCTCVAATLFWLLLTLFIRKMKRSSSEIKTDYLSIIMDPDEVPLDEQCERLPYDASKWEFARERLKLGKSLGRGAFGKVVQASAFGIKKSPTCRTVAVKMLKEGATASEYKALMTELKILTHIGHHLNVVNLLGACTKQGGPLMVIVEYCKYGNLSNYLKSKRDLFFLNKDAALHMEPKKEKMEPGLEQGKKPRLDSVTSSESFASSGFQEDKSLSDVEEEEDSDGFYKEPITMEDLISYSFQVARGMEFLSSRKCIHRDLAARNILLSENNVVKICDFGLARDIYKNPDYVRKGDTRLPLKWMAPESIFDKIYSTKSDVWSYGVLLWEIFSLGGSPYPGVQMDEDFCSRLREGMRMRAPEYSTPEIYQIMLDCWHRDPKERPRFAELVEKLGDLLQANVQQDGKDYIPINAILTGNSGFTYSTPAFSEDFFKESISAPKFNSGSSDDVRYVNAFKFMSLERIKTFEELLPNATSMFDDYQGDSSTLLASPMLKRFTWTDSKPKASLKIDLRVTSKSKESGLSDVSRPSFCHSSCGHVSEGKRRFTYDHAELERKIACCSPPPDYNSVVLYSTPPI
# Sequence of RAF proto-oncogene serine/threonine-protein kinase (Homo sapiens) (P04049 whole entry): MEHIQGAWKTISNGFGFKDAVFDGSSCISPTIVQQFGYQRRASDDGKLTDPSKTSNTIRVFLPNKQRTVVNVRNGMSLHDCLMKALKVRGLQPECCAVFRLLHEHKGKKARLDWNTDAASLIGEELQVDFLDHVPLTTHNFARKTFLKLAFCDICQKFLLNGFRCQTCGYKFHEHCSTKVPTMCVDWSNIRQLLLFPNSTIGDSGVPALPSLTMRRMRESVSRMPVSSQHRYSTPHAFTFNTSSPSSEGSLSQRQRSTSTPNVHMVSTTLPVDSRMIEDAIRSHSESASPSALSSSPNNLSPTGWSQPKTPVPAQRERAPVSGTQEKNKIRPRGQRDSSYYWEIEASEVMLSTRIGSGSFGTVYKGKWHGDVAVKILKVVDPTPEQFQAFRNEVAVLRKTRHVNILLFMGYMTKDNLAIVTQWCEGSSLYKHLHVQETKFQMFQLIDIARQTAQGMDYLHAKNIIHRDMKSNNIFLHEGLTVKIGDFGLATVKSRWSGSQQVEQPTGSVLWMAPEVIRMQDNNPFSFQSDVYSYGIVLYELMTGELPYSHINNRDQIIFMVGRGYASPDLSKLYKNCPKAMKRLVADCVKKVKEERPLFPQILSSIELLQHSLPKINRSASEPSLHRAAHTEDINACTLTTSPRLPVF
# Sequence of Ephrin type-A receptor 3 (Homo sapiens) (P29320 whole entry): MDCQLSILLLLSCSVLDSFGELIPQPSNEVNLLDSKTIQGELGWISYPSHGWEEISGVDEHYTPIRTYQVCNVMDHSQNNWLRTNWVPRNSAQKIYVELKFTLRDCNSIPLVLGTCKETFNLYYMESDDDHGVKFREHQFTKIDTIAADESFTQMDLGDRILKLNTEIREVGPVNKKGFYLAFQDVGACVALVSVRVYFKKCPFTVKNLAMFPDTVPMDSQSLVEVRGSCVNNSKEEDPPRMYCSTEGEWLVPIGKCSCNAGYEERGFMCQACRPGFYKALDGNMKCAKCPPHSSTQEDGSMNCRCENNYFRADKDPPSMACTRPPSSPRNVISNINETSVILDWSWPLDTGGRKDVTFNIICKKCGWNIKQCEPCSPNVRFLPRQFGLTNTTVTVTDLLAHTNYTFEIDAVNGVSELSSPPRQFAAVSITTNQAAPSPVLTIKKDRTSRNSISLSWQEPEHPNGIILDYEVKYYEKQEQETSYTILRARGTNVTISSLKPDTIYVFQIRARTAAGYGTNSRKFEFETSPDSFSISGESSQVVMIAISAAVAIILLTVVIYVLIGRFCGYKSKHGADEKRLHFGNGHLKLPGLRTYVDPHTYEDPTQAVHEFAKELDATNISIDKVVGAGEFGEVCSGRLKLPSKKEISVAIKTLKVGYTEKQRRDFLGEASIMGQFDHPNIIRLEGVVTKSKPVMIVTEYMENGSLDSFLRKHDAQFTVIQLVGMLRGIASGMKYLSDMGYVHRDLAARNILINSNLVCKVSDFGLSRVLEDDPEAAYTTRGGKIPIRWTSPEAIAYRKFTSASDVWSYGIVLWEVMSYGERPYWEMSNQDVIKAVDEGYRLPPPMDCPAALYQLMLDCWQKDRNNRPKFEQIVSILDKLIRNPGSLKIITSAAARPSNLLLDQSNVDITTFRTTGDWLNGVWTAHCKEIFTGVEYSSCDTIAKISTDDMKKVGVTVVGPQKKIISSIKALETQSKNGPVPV
# Sequence of Ephrin type-B receptor 2 (Homo sapiens) (P29323 whole entry): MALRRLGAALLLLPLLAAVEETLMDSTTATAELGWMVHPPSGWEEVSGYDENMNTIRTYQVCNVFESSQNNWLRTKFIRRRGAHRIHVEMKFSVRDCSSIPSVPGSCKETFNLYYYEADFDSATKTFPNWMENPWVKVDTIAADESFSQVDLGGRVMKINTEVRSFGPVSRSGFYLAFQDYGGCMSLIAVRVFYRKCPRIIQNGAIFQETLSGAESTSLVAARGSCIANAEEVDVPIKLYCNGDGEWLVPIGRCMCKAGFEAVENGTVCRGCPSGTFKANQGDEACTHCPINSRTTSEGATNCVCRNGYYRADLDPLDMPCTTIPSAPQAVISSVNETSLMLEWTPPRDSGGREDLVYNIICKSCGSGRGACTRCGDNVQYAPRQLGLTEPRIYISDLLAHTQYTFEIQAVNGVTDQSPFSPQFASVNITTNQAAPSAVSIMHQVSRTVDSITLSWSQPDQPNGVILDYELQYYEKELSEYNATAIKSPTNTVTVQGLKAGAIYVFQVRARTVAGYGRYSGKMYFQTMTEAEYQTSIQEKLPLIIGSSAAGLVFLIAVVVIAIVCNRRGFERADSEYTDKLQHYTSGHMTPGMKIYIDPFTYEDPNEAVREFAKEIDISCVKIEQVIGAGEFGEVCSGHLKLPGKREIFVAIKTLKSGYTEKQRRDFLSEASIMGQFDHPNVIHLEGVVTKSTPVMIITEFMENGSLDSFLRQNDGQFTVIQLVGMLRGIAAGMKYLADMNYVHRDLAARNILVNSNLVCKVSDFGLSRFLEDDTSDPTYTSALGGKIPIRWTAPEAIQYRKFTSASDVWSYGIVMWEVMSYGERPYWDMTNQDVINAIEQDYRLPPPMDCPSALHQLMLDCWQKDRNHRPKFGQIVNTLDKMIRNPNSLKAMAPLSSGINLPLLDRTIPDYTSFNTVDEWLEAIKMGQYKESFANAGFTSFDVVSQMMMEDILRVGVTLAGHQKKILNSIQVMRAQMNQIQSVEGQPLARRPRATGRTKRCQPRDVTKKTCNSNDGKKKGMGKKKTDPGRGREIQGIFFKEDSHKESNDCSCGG
# Sequence of Serine/threonine-protein kinase B-raf (Homo sapiens), P15056 [V600E] (P15056 whole entry V600E): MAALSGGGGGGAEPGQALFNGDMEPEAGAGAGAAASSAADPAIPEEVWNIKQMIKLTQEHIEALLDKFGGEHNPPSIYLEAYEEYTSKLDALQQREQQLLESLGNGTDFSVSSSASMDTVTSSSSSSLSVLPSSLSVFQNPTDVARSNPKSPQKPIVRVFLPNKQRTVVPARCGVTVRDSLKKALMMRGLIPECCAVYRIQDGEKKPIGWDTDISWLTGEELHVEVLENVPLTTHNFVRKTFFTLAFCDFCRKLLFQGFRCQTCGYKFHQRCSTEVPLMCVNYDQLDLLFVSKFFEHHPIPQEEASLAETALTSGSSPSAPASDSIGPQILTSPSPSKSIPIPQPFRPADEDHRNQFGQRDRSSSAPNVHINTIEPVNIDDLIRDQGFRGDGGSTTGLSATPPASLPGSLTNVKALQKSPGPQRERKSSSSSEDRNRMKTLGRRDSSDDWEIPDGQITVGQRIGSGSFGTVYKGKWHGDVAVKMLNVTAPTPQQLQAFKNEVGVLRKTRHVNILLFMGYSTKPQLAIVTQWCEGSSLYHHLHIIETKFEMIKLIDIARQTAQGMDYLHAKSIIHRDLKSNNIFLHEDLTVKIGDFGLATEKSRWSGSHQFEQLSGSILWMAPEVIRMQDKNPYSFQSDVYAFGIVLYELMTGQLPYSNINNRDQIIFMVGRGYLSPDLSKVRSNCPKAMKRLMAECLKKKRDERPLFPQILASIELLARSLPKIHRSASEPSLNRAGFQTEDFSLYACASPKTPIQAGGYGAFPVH
# Sequence of Serine/threonine-protein kinase B-raf (Homo sapiens) (P15056 whole entry): as the sequence (P15056 whole entry V600E) above, with E600V counted along it
smiles,measurement,setting,value
CNC(=O)Oc1cc(C)c(/C=C/c2cncc(C(=O)NC)c2)c(C)c1,inhibition,[1],-1.98%
same,inhibition,[2],-0.11%
same,inhibition,[3],12%
same,inhibition,[4],49.6%
same,inhibition,[5],7.72%
same,inhibition,[6],17.6%
same,inhibition,[7],17.7%
same,inhibition,[8],61.4%
same,inhibition,[9],12.4%
same,inhibition,[10],52.8%
same,inhibition,[11],5.12%
same,inhibition,[12],6.12%
same,inhibition,[13],9.51%
same,inhibition,[14],49.7%
same,inhibition,[15],0.63%
same,inhibition,[16],-1.51%
same,inhibition,[17],7.57%
same,inhibition,[18],13.2%
same,inhibition,[19],0.78%
same,inhibition,[20],3.53%
same,inhibition,[21],5.18%
same,inhibition,[22],7.85%
same,inhibition,[23],3.22%
same,inhibition,[24],0.63%
same,inhibition,[25],0.21%
same,inhibition,[26],10.2%
same,inhibition,[27],2.97%
same,inhibition,[28],2.24%
same,inhibition,[29],-0.84%
same,inhibition,[30],0.6%
same,inhibition,[31],3.83%
same,inhibition,[32],24.6%
same,inhibition,[33],0.98%
same,inhibition,[34],4.03%
same,inhibition,[35],1.57%
same,inhibition,[36],1.37%
same,inhibition,[37],0.68%
same,inhibition,[38],-0.46%
same,inhibition,[39],1.9%
same,inhibition,[40],5.43%
same,inhibition,[41],4.32%
same,inhibition,[42],23.4%
same,inhibition,[43],2%
same,inhibition,[44],-0.7%
same,inhibition,[45],4.75%
same,inhibition,[46],9.98%
same,inhibition,[47],4.23%
same,inhibition,[48],8.52%
same,inhibition,[49],-2.42%
same,inhibition,[50],1.27%
same,inhibition,[51],-1.38%
same,inhibition,[52],1.67%
same,inhibition,[53],7.04%
same,inhibition,[54],10.5%
same,inhibition,[55],5.2%
same,inhibition,[56],18.7%
